Hit rate of the full screen: of about 120,000 compounds, about 5,300 (4.4%) were called active. Not shown: some 22% with an inconclusive outcome. The call rests on the fitted dose curve; in most records, active means well fitted inhibition curve with a large enough effect; inconclusive means small, poorly fitted or top-dose-only effect; inactive means no such curve, though single readings can be large or run the other way. The list comes from a sample in which actives are over-represented; it also holds similar structures and randomly drawn compounds. Where a call stands in place of a potency, no number is given.
Potency means the concentration at half of the fitted maximal effect.

A short description of the test: qHTS Primary assay for Inhibitors of Plasmodium falciparum Dd2 growth in vitro. Further: nearly all actives have a fitted effect of over 65% in size. Particulars: P. falciparum Dd2 growth, SYBR Green, 72 h; series mostly up to 28.9 µM. In outline: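 Readout: SYBR Green fluorescence, 485 nm excitation, 535 nm emission, after ~16 h lysis at 37C. Before that, Dd2-infected red cells (2.5% hematocrit) grew 72 h with compound, 29 uM top final concentration.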
Background: qHTS replaces the single test concentration by a dilution series.
Turning to `O=C1NCCCCCN(C(=O)NCCc2ccccc2)[C@H]2CCC[C@@H]12`, the Potency result was “inactive”.

On to `O=C(N1CCCCCC1CN1CCOCC1)C1(c2ccccc2)CC1` (stereo not given), for which the Potency was 10 µM (active).

In the case of `COC1CCN(CC2CCCCCN2C(=O)NCc2ccc(F)cc2)CC1` (stereo not given), the Potency entry was “inactive”.

As for `O=C(c1cccs1)N1CCCCCC1CN1CCCC1` (stereo not given), the Potency is 1.26 µM (active).

As to `O=C(N1CCCC(Cc2nc(C3CCOCC3)no2)C1)C1(c2ccccc2)CC1` (stereo not given), the Potency result was “inactive”.

For the molecule `O=C(NCCc1ccccc1)N1CCCCCC1CN1CCOCC1` (stereo not given), the Potency was 7.94 µM (active).

Regarding `O=C(Cc1cccs1)N1CCCCCC1c1nc(C2CC2)no1` (stereo not given), the Potency result was “inactive”.

Regarding `O=C1NCCOCCCN(C(=O)NCCc2ccccc2)[C@H]2CCC[C@@H]12`, the Potency result is “inactive”.

For `CC(=O)N(C1CC1)C1CCOC2(CCN(C(=O)C3(c4ccccc4)CC3)CC2)C1` (stereo not given), the Potency entry was “inactive”.

Consider `Cc1cc(C)n(-c2cccc(CN(C)Cc3nc(-c4ccccn4)no3)c2)n1`, for which the Potency result is “inactive”.

As to `CC(C)c1ccc(N2C(=O)N[C@@H]3CCN(C(=O)c4ccc(C(C)(C)C)cc4)[C@@H]3C2=O)cc1`, the Potency entry was “inactive”.

With `O=C(Cn1ccn2nc(-c3ccccc3)c(CO)c2c1=O)Nc1ccc2c(c1)CCC2`, the Potency entry is “inactive”.

On to `O=C(c1ccc2cc[nH]c2c1)N1CCCN(c2cc(-c3ccc(Cl)cc3)[nH]n2)CC1`, for which the Potency entry is “inactive”.

Consider `CN1C(=O)CS(=O)C12CCN(S(=O)(=O)c1ccc(F)cc1)CC2` (stereo not given), for which the Potency entry is “inactive”.

Consider `Cc1noc([C@@H]2CN(Cc3ccc(C)o3)C[C@H]2CO)n1`, for which the Potency result was “inactive”.

As to `CN(C)c1ccc(NC(=O)CSc2nc(-c3ccco3)cc(C(F)(F)F)n2)cc1`, the Potency result was “inactive”.

As to `Cc1ccc(F)cc1NC(=O)CCSc1nc(-c2ccco2)cc(C(F)(F)F)n1`, the Potency is 0.794 µM (active).

Consider `Cc1cccc(NC(=O)CSc2nc(-c3ccco3)cc(C(F)(F)F)n2)c1C`, for which the Potency result was “inactive”.

For the molecule `Cc1cc(C)cc(C(=O)NCCc2noc(C)n2)c1`, the Potency entry is “inactive”.

For `COc1ccccc1N1CCN(c2ncnc3onc(-c4ccc(F)cc4)c23)CC1`, the Potency entry is “inactive”.

Take `Cc1ccc(Cl)cc1N(C)C(=O)C1CCCN(c2ncnc3onc(-c4ccc(F)cc4)c23)C1` (stereo not given): the Potency is 8.91 µM (active).

For `Cc1c(Cl)cccc1NC(=O)C1CCCN(c2ncnc3onc(C)c23)C1` (stereo not given), the Potency result was “inactive”.

Regarding `COc1ccc(C(=O)N[C@H](c2cnn(C)c2)C2CC(O)C2)c(F)c1F` (stereo not given in full), the Potency result was “inactive”.

Regarding `COc1cccc(CN2CCN(Cc3ncccc3C)CC2)c1O`, the Potency result was “inactive”.

With `CCOC(=O)c1[nH]ncc1CN1CCCC(Cc2ccc(F)cc2F)(C(=O)OCC)C1` (stereo not given), the Potency entry is “inactive”.

As for `CCOC(=O)C1(Cc2ccc(F)cc2F)CCCN(Cc2cccc(OC)c2O)C1` (stereo not given), the Potency was 3.16 µM (active).

For `CCOC(=O)c1c(C)[nH]c(C)c1S(=O)(=O)N1CCC(C(=O)Nc2ccc(C)c(Cl)c2)CC1`, the Potency entry is “inactive”.

On to `CCOc1ccc(NC(=O)C2CCN(S(=O)(=O)c3cc(-c4noc(C)n4)ccc3C)CC2)cc1`, for which the Potency was 3.98 µM (active).

As to `CC(=O)c1ccc(NC(=O)C2CCN(S(=O)(=O)c3c(C)noc3/C=C/c3ccc(C)cc3)CC2)cc1`, the Potency result was “inactive”.

`Cc1cnn(CCC(=O)N2CC(F)(F)C[C@H]2c2nnc(C)o2)c1`: the Potency result was “inactive”.

`COc1cccc(S(=O)(=O)N2CCCN(C(=O)C3CC3)c3ccccc32)c1`: the Potency result is “inactive”.

For `CCOC(=O)c1c(C)[nH]c(C)c1S(=O)(=O)N(C)CC(=O)N1CCN(c2ccccc2)CC1`, the Potency result is “inactive”.

Turning to `Cc1nc(SCC(=O)N2CCN(c3ccccc3)CC2)[nH]c(=O)c1C`, the Potency entry is “inactive”.

Take `CCOC(=O)c1[nH]c(C)c(CCC(=O)N2CCN(c3ccccc3)CC2)c1C`: the Potency was 3.98 µM (active).

`COCCN1C(=O)c2cccn2CC1CNS(=O)(=O)c1c(C)noc1C` (stereo not given): the Potency entry is “inactive”.

`O=C(c1cccc(OC2CN(Cc3nccs3)C2)c1)N1CCOCC1`: the Potency is 2.51 µM (active).

`COc1cccc(C(=O)N2CCC(Oc3ccc(C(=O)N4CCOCC4)cn3)CC2)c1`: the Potency result is “inactive”.

Turning to `O=C(c1cccc(F)c1)N1CCOC[C@H](Oc2ccc(C(F)(F)F)cc2)C1`, the Potency result is “inactive”.

For the molecule `O=C(c1ccccc1)N1Cc2ccccc2CC2(CCCN2CC2CCNC2)C1` (stereo not given), the Potency entry was “inactive”.

On to `CC(=O)NCCC(=O)N1Cc2ccccc2CC2(CCCCN2CC2CCNC2)C1` (stereo not given), for which the Potency result was “inactive”.

As for `O=C(C1CCCC1)N1Cc2ccccc2CC2(CCCCN2CC2CCNCC2)C1` (stereo not given), the Potency was 5.01 µM (active).

With `COCCOc1ccnc(-c2noc([C@@H]3CCCN3Cc3ccc(Cl)cc3)n2)c1`, the Potency was 3.98 µM (active).

For `COCCNc1ncccc1-c1noc([C@@H]2CCCN2Cc2ccc3c(c2)OCO3)n1`, the Potency result was “inactive”.

Turning to `COc1ccc(C(=O)Nc2ccc(-c3noc([C@@H]4CCCN4Cc4ccc(S(C)(=O)=O)cc4)n3)cn2)cc1`, the Potency result was “inactive”.

Consider `Cc1ccc2c(c1)N1C(=O)OC[C@@H]1CCN(C(=O)c1ccnc(Cl)c1)C2`, for which the Potency entry was “inactive”.

On to `Cc1ccc(-c2nocc2CCC(=O)N2CCN(c3ccccc3F)CC2)cc1`, for which the Potency result was “inactive”.

For the molecule `CN(C)C(=O)c1cccnc1N1CC2CC(C1)[C@H]1CCCC(=O)N1C2` (stereo not given in full), the Potency entry was “inactive”.

Consider `COc1ccc(-c2ccccc2CN)cc1`, for which the Potency is 7.94 µM (active).

As for `COc1ccccc1-c1ccc(C(=O)O)cc1`, the Potency result was “inactive”.

`COc1ccc(-c2nn3c(-c4ccc(OC)cc4)nnc3c3ccccc23)cc1`: the Potency entry is “inactive”.

Consider `CC(C)c1noc(-c2cn(C3CCN(C(=O)COc4ccc(F)cc4)CC3)nn2)n1`, for which the Potency is 10 µM (active).

For `CC(C)c1noc(-c2cn(C3CCN(C(=O)c4cccc(C#N)c4)CC3)nn2)n1`, the Potency result was “inactive”.

As for `CC(C)c1noc(-c2cn(C3CCN(C(=O)COc4ccccc4)C3)nn2)n1` (stereo not given), the Potency entry is “inactive”.

Turning to `CNC(=O)[C@@H]1CN(C(=O)Cc2cccnc2)C[C@H]1COC`, the Potency result is “inactive”.

Consider `O=C(NC1CCCC1)N1CC2CC(C1)[C@H]1CCCC(=O)N1C2` (stereo not given in full), for which the Potency entry was “inactive”.

As for `COC(=O)c1scc(-c2ccccc2)c1S(=O)(=O)Nc1ccccc1`, the Potency entry was “inactive”.

Consider `CCOC(=O)c1scc(-c2ccc(C)cc2)c1S(=O)(=O)Nc1cc(C)ccc1C`, for which the Potency entry was “inactive”.

Turning to `COC(=O)c1scc(-c2ccc(C)cc2)c1S(=O)(=O)Nc1cc(Cl)c(OC)cc1OC`, the Potency was 8.91 µM (active).

As to `COc1ccc(CN2C[C@H]3CN(Cc4ccccc4)CCN3C2=O)cc1`, the Potency entry was “inactive”.

As to `CCCS(=O)(=O)N1CCC2(CC1)C(OC)C(=O)N2CC1CC1` (stereo not given), the Potency result is “inactive”.

Regarding `COc1ccc(N2CCN(CCCNC(=O)C3(CCO)CC34CCOCC4)CC2)cc1` (stereo not given), the Potency result was “inactive”.

On to `COc1ccc(-c2nc(Cn3c(=O)cc(C)c4c(C)nn(-c5ccccc5)c43)c(C)o2)c(OC)c1`, for which the Potency entry was “inactive”.

As to `COc1ccc(C2CC(=O)N(Cc3ccccc3C)c3c2c(C)nn3-c2nc(C)cc(C)n2)c(OC)c1` (stereo not given), the Potency is 10 µM (active).

On to `C#CCOc1ccc(C2CC(=O)Nc3c2c(C)nn3-c2nc(C)cc(C)n2)cc1` (stereo not given), for which the Potency entry was “inactive”.

With `CCc1cc(=O)n(CC(=O)Nc2ccc(OC)c(OC)c2)c(N2CCOCC2)n1`, the Potency entry was “inactive”.

Consider `COc1ccc2[nH]c(=O)c(CCC(=O)NCC(N)=O)cc2c1`, for which the Potency entry was “inactive”.

For `Cc1n[nH]c(C)c1CCC(=O)N[C@@H]1CN(S(C)(=O)=O)C[C@H]1CN(C)C`, the Potency result was “inactive”.

Consider `COc1ccc(OCC2CCN(CC3(O)CCCNC3)CC2)cc1` (stereo not given), for which the Potency was 12.6 µM (active).

With `OC1(CN2CCC(CCn3cccn3)CC2)CNCCOC1` (stereo not given), the Potency result was “inactive”.

Take `CCc1cc(N2CCN(CC3(O)CCCNC3)CC2)ncn1` (stereo not given): the Potency result is “inactive”.

Regarding `O=C(c1ccccn1)N1CCC2(CC1)C(=O)Nc1ccccc12`, the Potency result is “inactive”.

On to `O=C([C@@H]1C[C@H](Oc2ccccc2)CN1C(=O)NC1CCCCC1)N1CCCC1`, for which the Potency result is “inactive”.

Consider `COc1ccc(-c2nc(S(=O)(=O)c3ccccc3)c(N3CCCCC3)o2)cc1`, for which the Potency result was “inactive”.

On to `COc1ccc(N2CCN(C(=O)c3cn(C)c4ccc(S(=O)(=O)N5CCOCC5)cc4c3=O)CC2)cc1`, for which the Potency entry was “inactive”.

As to `COc1ccc(S(=O)(=O)c2cn(C)c3cc(N4CCCCC4)c(F)cc3c2=O)cc1`, the Potency was 8.91 µM (active).

With `Cc1ccc(S(=O)(=O)c2cn(Cc3ccccc3)c3cc(N4CCCC4)c(F)cc3c2=O)c(C)c1`, the Potency was 12.6 µM (active).

`CC1CCCN(c2cc3c(cc2F)c(=O)c(S(=O)(=O)c2cccc(Cl)c2)cn3Cc2ccccc2)C1` (stereo not given): the Potency entry is “inactive”.

`CCn1cc(C(=O)N2CCN(c3cc(Cl)ccc3C)CC2)c(=O)c2cc(S(=O)(=O)N3CCCC3)ccc21`: the Potency entry is “inactive”.

`CC(=O)N1CC2(CCN(C(=O)CCC(=O)O)CC2)Cc2ccccc21`: the Potency result is “inactive”.

For `COc1ccc(-c2cnc3n2CC(C(=O)NCCCN2CCCC2=O)CC3)cc1` (stereo not given), the Potency entry was “inactive”.

As for `O=C(N[C@@H]1CCC[C@@H]1C(=O)N1CCN(c2ccccc2F)CC1)c1ccncc1`, the Potency entry is “inactive”.

In the case of `COCC(=O)NC1CCN(c2ccc(C)cc2)C1=O` (stereo not given), the Potency entry was “inactive”.

Consider `COc1ccccc1C(=O)N1CCCC(n2cc(-c3nc(-c4ccccc4)no3)nn2)C1` (stereo not given), for which the Potency result was “inactive”.

Consider `O=C(NC1CCN(Cc2ccccc2)CC1)c1ccc(Cn2c(=O)c3ccccc3n(Cc3cccc(F)c3)c2=O)cc1`, for which the Potency is 7.94 µM (active).

Turning to `O=c1c2ccccc2n(Cc2cccc(Cl)c2)c(=O)n1Cc1ccccc1`, the Potency result was “inactive”.

As to `O=C(O)c1c(CNCc2cccc(F)c2)c2ccccc2n1Cc1ccccc1`, the Potency entry is “inactive”.

For `CC1=C[C@@H](CNC(=O)CCC(=O)O)[C@H](C(C)C)C[C@H]1Cc1nc2ccccc2n1C`, the Potency result was “inactive”.

Regarding `CC1=C[C@@H](CNC2CCN(C)CC2)[C@H](C(C)C)C[C@H]1Cc1nc2ccccc2[nH]1`, the Potency was 7.08 µM (active).

For `CC1=C[C@@H](CNC(=O)CC2(CC(=O)O)CCCC2)[C@H](C(C)C)C[C@H]1Cc1nc2c(C)cccc2[nH]1`, the Potency result was “inactive”.

As to `CC(=O)NC[C@@H]1C=C(C)[C@H](CC(=O)N2CCCC2)C[C@H]1C(C)C`, the Potency result was “inactive”.

With `CC1=C[C@@H](CNS(C)(=O)=O)[C@H](C(C)C)C[C@H]1Cc1nc2ccccc2[nH]1`, the Potency entry is “inactive”.

Take `COc1ccc(CC(=O)NC[C@@H]2C=C(C)[C@H](Cc3nc4ccncc4[nH]3)C[C@H]2C(C)C)cc1`: the Potency entry is “inactive”.

`CC(=O)N1CCC(NC[C@@H]2C=C(C)[C@H](Cc3nc4ccccc4n3C)C[C@H]2C(C)C)CC1`: the Potency is 4.47 µM (active).

In the case of `COc1ccc2nc(C[C@@H]3C[C@@H](C(C)C)[C@H](CNC(=O)CC(C)(C)CC(=O)O)C=C3C)[nH]c2c1`, the Potency result is “inactive”.

As for `CC1=C[C@@H](CN(CC2CC2)CC2CC2)[C@H](C(C)C)C[C@H]1Cc1nc2c(C)cccc2[nH]1`, the Potency was 7.08 µM (active).

(Values after PubChem BioAssay AID1347417 (National Center for Advancing Translational Sciences (NCATS), 2020).)
